Our source for the outcome and AC50 values is PubChem BioAssay (EPA / NIEHS).

Read-out in test [1]: Macrophage colony-stimulating factor (MCSF), CSF1 (gene 1435)
The experiment in a line: BSK_CASM3C_MCSF: BioMAP Diversity Plus: CASM3C Assay for Macrophage colony-stimulating factor (MCSF) Biomarker Activity (AID 2283044).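 Also: M-CSF protein amount quantified by ELISA after 24 h exposure.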 To be noted: primary human coronary artery smooth muscle cells; actives raise or lower the signal.

Read-out in test [2]: Low-density lipoprotein receptor (LDLR), LDLR (gene 3949)
The experiment in a line: BSK_CASM3C_LDLR: BioMAP Diversity Plus: CASM3C Assay for Low-density lipoprotein receptor (LDLR) Biomarker Activity (AID 2283045).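 Also: LDLR protein level on the cell surface quantified by ELISA.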 To be noted: primary human coronary artery smooth muscle cells; actives raise or lower the signal.

Read-out in test [3]: Monocyte Chemoattractant Protein-1 (MCP1), CCL2 (gene 6347)
The experiment in a line: BSK_CASM3C_MCP1: BioMAP Diversity Plus: CASM3C Assay for Monocyte Chemoattractant Protein-1 (MCP1) Biomarker Activity (AID 2283046).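 Also: MCP-1 level quantified by ELISA 24 h after dosing.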 The note with it: primary human coronary artery smooth muscle cells; actives raise or lower the signal.

The nature of test [4]: BSK_CASM3C_Proliferation: Cell Proliferation Assessment in the BioMAP Diversity Plus: CASM3C Assay (AID 2283047).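 Also: sulforhodamine B total protein stain as relative cell number at 560 nm; sub-confluent cells exposed 48 h before staining; fitted both ways against DMSO so gain or loss of cell number.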 The note with it: primary human coronary artery smooth muscle cells.
Read-out in test [5]: Monokine induced gamma interferon (MIG), CXCL9 (gene 4283)
As to the kind of experiment: BSK_CASM3C_MIG: BioMAP Diversity Plus: CASM3C Assay for Monokine induced gamma interferon (MIG) Biomarker Activity (AID 2283048).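 Also: MIG protein level measured by ELISA.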 To be noted: primary human coronary artery smooth muscle cells; actives raise or lower the signal.

Read-out in test [6]: serum amyloid A (SAA), SAA1 (gene 6288)
As to the kind of experiment: BSK_CASM3C_SAA: BioMAP Diversity Plus: CASM3C Assay for serum amyloid A (SAA) Biomarker Activity (AID 2283049). To be noted: primary human coronary artery smooth muscle cells; actives raise or lower the signal.

Test [7] can be described thus: BSK_CASM3C_SRB: Viability Assessment in the BioMAP Diversity Plus: CASM3C Assay (AID 2283050).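 Also: total protein by SRB staining as cytotoxicity measure in parallel cultures; cells exposed to compound for 24 h.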 To be noted: primary human coronary artery smooth muscle cells.
Read-out in test [8]: Thrombomodulin, THBD (gene 7056)
As to the kind of experiment: BSK_CASM3C_Thrombomodulin: BioMAP Diversity Plus: CASM3C Assay for Thrombomodulin Biomarker Activity (AID 2283051).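 Also: thrombomodulin protein level measured by ELISA 24 h after dosing.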 To be noted: primary human coronary artery smooth muscle cells; actives raise or lower the signal.

Read-out in test [9]: Tissue Factor, F3 (gene 2152)
The experiment in a line: BSK_CASM3C_TissueFactor: BioMAP Diversity Plus: CASM3C Assay for Tissue Factor Biomarker Activity (AID 2283052).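 Also: cell surface tissue factor protein level read by ELISA.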 The note with it: primary human coronary artery smooth muscle cells; actives raise or lower the signal.

Read-out in test [10]: Interferon-gamma inducible Protein 10 (IP10), CXCL10 (gene 3627)
The experiment in a line: BSK_hDFCGF_IP10: BioMAP Diversity Plus: hDFCGF Assay for Interferon-gamma inducible Protein 10 (IP10) Biomarker Activity (AID 2283053). The note with it: primary human foreskin fibroblasts; actives raise or lower the signal. The method in brief: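 IP-10 levels, quantified by ELISA, are taken from human foreskin fibroblast cultures 24 h after chemical treatment, with DMSO serving as negative control and baseline for bidirectional analysis.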

Values joined by “and” are separate entries in the source; they are usually repeats but may differ in a detail not shown here. Equal values may be shown once. The source holds several records for some structures; these can differ, active in one and inactive in another. Active and inactive are the calls of the source. The calls were made as follows: active = hit-call score of the fitted dose curve at least 0.9, where 1 is the maximum; inactive = score below 0.9.

`CN(C)N=O`: the result in test [1], in test [2], in test [3], in test [4], in test [5] and in test [6] was inactive. Also, the outcome in [7], in test [8], in test [9] and in [10] was inactive.
For orientation: AC50 means the midpoint of the concentration-response curve, whichever way the signal moves. Regarding `CCN1CCC2(CC1)COc1cc3c(cc12)N(C(=O)c1ccc(-c2ccc(-c4nnc(C)o4)cc2C)cc1)CC3`, the AC50 in [1] is 27.4 µM (active); in test [2], 34.2 µM (active); in [3], 28.5 µM (active); in test [4], 18.7 µM (active); in test [5], 36 µM (active); in test [6], 32.5 µM (active). For the same compound, the half-maximal activity concentration (AC50) in test [7] was 24.4 µM (active); in test [8] it was 33.7 µM (active); in test [10] it was 9.35 µM (active). Also, the outcome in test [9] was inactive.
Take `CCCCC(CC)CO[N+](=O)[O-]` (centres undefined): the AC50 was 29.6 µM (active) in test [1], 20 µM (active) in test [3] and 33.6 µM (active) in test [7]. Further, the result in test [2], in test [4], in [5], in test [6], in test [8] and in test [9] was inactive. In addition, in test [10], the result was inactive.
Turning to `CCC(C)(C)c1ccc(O)c(C(C)(C)CC)c1`, the AC50 is 28.9 µM (active) in [1]; 33.8 µM (active) in test [2]; 34.6 µM (active) in [3]; 14.3 µM (active) in test [4]; 35.8 µM (active) in test [5]; 30 µM (active) in test [6]. The AC50 in [7] is 13 µM (active); in test [8], 33.8 µM (active); in test [9] it was 11.4 µM (active); in test [10], 6.49 µM (active).
With `ClC1=C(Cl)[C@]2(Cl)[C@H]3[C@H]([C@H]4C=C[C@H]3C4)[C@@]1(Cl)C2(Cl)Cl`, the outcome in [1], in test [2], in test [3], in test [5], in test [6] and in [7] was inactive. The result in test [8] and in test [10] was inactive. Moreover, the AC50 was 8.26 µM (active) in test [4] and 0.266 µM (active) in [9].
Take `CCCCCCCCC(=O)NCc1ccc(O)c(OC)c1`: the result in [1], in test [2], in test [3], in test [5], in [6] and in test [7] was inactive. Moreover, the outcome in test [8], in test [9] and in test [10] was inactive. Moreover, the concentration at half-maximal activity (AC50) in test [4] was 20 µM (active).
For `Nc1ccc(-c2ccc(N)c(Cl)c2)cc1Cl`, the result in [1], in [2], in test [3], in test [4], in test [5] and in test [6] was inactive. The result in test [7], in [8] and in [10] was inactive. Besides, the AC50 in test [9] was 11.6 µM (active).
Regarding `C[C@]12CCC(=O)C[C@@H]1CC[C@@H]1[C@@H]2CC[C@]2(C)[C@@H](O)CC[C@@H]12`, the result in test [1], in test [2], in test [3], in test [4], in test [5] and in test [6] was inactive. The outcome in test [7], in test [8], in [9] and in test [10] was inactive.
In the case of `Cc1ccccc1N`, the outcome in [1], in test [2], in test [3], in test [4], in test [5] and in test [6] was inactive. In addition, the result in [7], in test [8], in test [9] and in test [10] was inactive.
As to `C=CC(=O)OCCCCCC(C)C`, the result in [1], in test [2], in [3], in [4], in test [5] and in [6] was inactive. For the same compound, the outcome in test [7], in test [8], in test [9] and in test [10] was inactive.
`Cn1sc(Cl)cc1=O`: the result in test [1], in test [2], in test [3], in test [5], in test [6] and in test [7] was inactive. The result in test [8] and in test [9] was inactive. In addition, the AC50 is 6.81 µM (active) in [4] and 28.2 µM (active) in test [10].
As to `O=C(OC1CCCCC1)c1ccccc1C(=O)OC1CCCCC1`, the outcome in test [1], in test [3], in test [5] and in test [6] was inactive. In addition, the AC50 in test [2] was 34.2 µM (active); in test [4], 33.4 µM (active); in test [7] it was 20.9 µM (active); in test [8], 20.9 µM (active); in [9], 33 µM (active); in test [10], 13.4 µM (active).
On to `CC(C)CCCCCCOC(=O)c1ccccc1C(=O)OCCCCCCC(C)C`, for which the outcome in [1], in test [2], in [3], in test [4], in test [5] and in test [6] was inactive. The result in [7], in [8] and in [10] was inactive. The AC50 in [9] is 0.0332 µM (active).
`O=C(O)CCC(F)(C(F)(F)F)C(F)(F)F`: the concentration at half-maximal activity (AC50) was 23.9 µM (active) in test [1], 17.9 µM (active) in [6] and 1.93 µM (active) in test [10]. In addition, the outcome in test [1], in [2], in [3], in test [4], in [5] and in test [6] was inactive. The outcome in [7], in test [8], in test [9] and in [10] was inactive.
On to `CC(=O)OC(c1ccccc1)C(Cl)(Cl)Cl` (centres undefined), for which the result in test [1], in test [2], in [3], in test [4], in test [5] and in test [6] was inactive. In addition, the result in test [7], in [8], in [9] and in [10] was inactive.
As to `O=C(O)C(F)(F)C(F)(F)C(F)(F)C(F)(F)C(F)(F)C(F)(F)C(F)(F)C(F)(F)C(F)(F)C(F)(F)F`, the outcome in test [1], in test [2], in test [3], in test [4], in [5] and in [6] was inactive. Moreover, the result in [7], in test [8] and in [9] was inactive. The AC50 in [8] is 0.141 µM (active); in test [10], 6.56 µM (active) and 4.76 µM (active) and 4.7 µM (active).
